Assay [1] can be described thus: ATG_GAL4_TRANS: Attagene TRANS-FACTORIAL HepG2 Assay for GAL4 (Internal Marker) (AID 2282976; active means hit-call score of the fitted dose curve at least 0.9, where 1 is the maximum). To be noted: HepG2 Attagene TRANS GAL4 internal marker reporter. Summed up:
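In transfected human HepG2 liver cells dosed 24 h, GAL4 reporter mRNA serves as a baseline marker. Detection by RT-PCR with fluorescent capillary electrophoresis, activity fitted upward relative to DMSO.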

For assay [2], the target named is Estrogen-related receptor gamma (Homo sapiens) (UniProt P62508). Kind of assay: ATG_ERRg_TRANS: Attagene TRANS-FACTORIAL HepG2 Assay for human Estrogen-Related Receptor gamma (ERRg) (AID 2282977; active means hit-call score of the fitted dose curve at least 0.9, where 1 is the maximum;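 further: hits increase reporter signal over DMSO so potencies reflect activators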). The settings on record: HepG2 Attagene TRANS reporter, ERRg transactivation. Summed up:
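Readout: fluorescent reporter-mRNA fragments resolved by capillary electrophoresis after RT-PCR and HpaI cut. Cells: transiently transfected HepG2 carrying GAL4-UAS reporters driven by exogenous NR-Gal4 chimeras, dosed 24 h. Activity fitted upward relative to DMSO baseline.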

Assay [3] deals with Glucocorticoid receptor (Homo sapiens) (UniProt P04150). Kind of assay: ATG_GR_TRANS: Attagene TRANS-FACTORIAL HepG2 Assay for human Glucocorticoid Receptor (GR) (AID 2282978; active means hit-call score of the fitted dose curve at least 0.9, where 1 is the maximum;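 further: activators score as hits since higher reporter transcript over DMSO is fitted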). To be noted: HepG2 Attagene TRANS GR reporter, mRNA transcription. Summed up: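 After 24 h incubation with test chemical, transfected HepG2 cells were lysed for RNA; reporter cDNA was amplified, FAM-labelled, HpaI-digested and sized on a capillary analyser. Signal gain relative to DMSO was scored.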

The target in assay [4] is Bile acid receptor (Homo sapiens) (UniProt Q96RI1). The assay is described as follows: ATG_FXR_TRANS: Attagene TRANS-FACTORIAL HepG2 Assay for Farnesoid X Receptor (FXR) (AID 2282979; active means hit-call score of the fitted dose curve at least 0.9, where 1 is the maximum;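 further: hits raise reporter mRNA above DMSO so AC50 marks FXR activation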). To be noted: HepG2 Attagene TRANS FXR-GAL4 reporter transcription. Summed up: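 Reporter transcripts from transfected HepG2 cells were measured 24 h after dosing, using RT-PCR with capillary electrophoresis of 6-FAM-labelled fragments. The read-out reflects activity of exogenous FXR-Gal4 chimera on GAL4-UAS units, with induction relative to DMSO.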

Assay [5] concerns the target Oxysterols receptor LXR-alpha (Homo sapiens) (UniProt Q13133). Kind of assay: ATG_LXRa_TRANS: Attagene TRANS-FACTORIAL HepG2 Assay for human Liver X Receptor alpha (LXRa) (AID 2282980; active means hit-call score of the fitted dose curve at least 0.9, where 1 is the maximum). To be noted: HepG2 Attagene TRANS reporter, LXRa transactivation. The essentials:
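Chemical-induced reporter mRNA measured by RT-PCR with fluorescent labelling and capillary electrophoresis after 24 h dosing of transiently transfected HepG2 cells expressing exogenous NR-Gal4 chimeras; increases scored against DMSO baseline.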

In assay [6] the target is Oxysterols receptor LXR-beta (Homo sapiens) (UniProt P55055). The assay is described as follows: ATG_LXRb_TRANS: Attagene TRANS-FACTORIAL HepG2 Assay for human Liver X Receptor beta (LXRb) (AID 2282981; active means hit-call score of the fitted dose curve at least 0.9, where 1 is the maximum). To be noted: HepG2 Attagene TRANS GAL4-LXRb reporter, mRNA. The essentials:
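Readout: fluorescent reporter mRNA fragments resolved by capillary electrophoresis after RT-PCR. System: transiently transfected human HepG2, exogenous LXRb-Gal4 chimera driving GAL4-UAS reporter, 24 h dosing. Activity fitted upward against DMSO baseline.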

Assay [7] deals with Hepatocyte nuclear factor 4-alpha (Homo sapiens) (UniProt P41235). The assay is described as follows: ATG_HNF4a_TRANS: Attagene TRANS-FACTORIAL HepG2 Assay for human Hepatocyte Nuclear Factor 4 alpha (HNF4a) (AID 2282982; active means hit-call score of the fitted dose curve at least 0.9, where 1 is the maximum). The settings on record: HepG2 HNF4a transactivation reporter, mRNA readout. Summed up: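 Transient MRTU transfection of HepG2, 24 h dosing. Readout: reporter mRNA via RT-PCR + capillary electrophoresis, fluorescence; activity fit upward relative to DMSO control.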

A short description of assay [8]: ATG_M_06_TRANS: Attagene TRANS-FACTORIAL HepG2 Assay for M06 Transcription Factor (Internal Marker) (AID 2282983; active means hit-call score of the fitted dose curve at least 0.9, where 1 is the maximum). The settings on record: HepG2 Attagene TRANS M06 internal marker reporter. The essentials:
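Background-control reporter readout: after 24 h chemical exposure of transiently transfected HepG2 (GAL4-UAS reporter units), mRNA quantified by RT-PCR with fluorescent labeling and capillary electrophoresis. Gain-of-signal fitting against DMSO baseline.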

Assay [9] can be described thus: ATG_M_32_TRANS: Attagene TRANS-FACTORIAL HepG2 Assay for M32 Transcription Factor (Internal Marker) (AID 2282984; active means hit-call score of the fitted dose curve at least 0.9, where 1 is the maximum;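 further: transcript level of a background control reporter unit measured by RT-PCR and capillary electrophoresis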). The settings on record: HepG2 Attagene TRANS M32 internal marker reporter. Summed up: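 Read-out: fluorescent reporter cDNA fragments resolved by capillary electrophoresis after RT-PCR of total RNA. Transfected HepG2 cells were exposed to chemical for 24 h. Activity scored in the positive direction relative to DMSO.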

The target in assay [10] is Nuclear receptor subfamily 4 group A member 2 (Homo sapiens) (UniProt P43354). Kind of assay: ATG_NURR1_TRANS: Attagene TRANS-FACTORIAL HepG2 Assay for human Nuclear Receptor Related Protein 1 (NURR1) (AID 2282985; active means hit-call score of the fitted dose curve at least 0.9, where 1 is the maximum). To be noted: HepG2 Attagene TRANS reporter, mRNA readout. The essentials:
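Read-out: reporter mRNA induction by RT-PCR plus capillary electrophoresis with fluorescence detection, after 24 h dosing of transfected HepG2 cells. Exogenous NR-Gal4 chimera activity drives GAL4-UAS reporter; activity fitted upward versus DMSO.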

For assay [11], the target named is Transcriptional activator Myb (Homo sapiens) (UniProt P10242). Kind of assay: ATG_Myb_CIS: Attagene CIS-FACTORIAL HepG2 Assay for human Myeloblastosis (Myb) Proto-Oncogene Transcription Factor (AID 2282986). To be noted: HepG2 Attagene CIS-FACTORIAL Myb reporter transcription; actives raise or lower the signal. Summed up: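 After 24 h of compound dosing, total RNA from transfected HepG2 cells is reverse-transcribed and the reporter sequences amplified, labeled and separated by capillary electrophoresis. Values come from bidirectional fitting against DMSO.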

Assay [12] concerns the target Nuclear respiratory factor 1 (Homo sapiens) (UniProt Q16656). The assay is described as follows: ATG_NRF1_CIS: Attagene CIS-FACTORIAL HepG2 Assay for human Nuclear Respiratory Factor 1 (NRF1) Orphan Gene (AID 2282987). To be noted: HepG2 NRF1 cis-element reporter, Attagene multiplex; actives raise or lower the signal. Summed up:
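Measured: fluorescent reporter-specific RT-PCR products from transfected HepG2 cells, separated by capillary electrophoresis. Exposure lasted 24 h. Analysis used bidirectional curve fitting with DMSO as negative control.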

Assay [13] is described as follows: ATG_NFI_CIS: Attagene CIS-FACTORIAL HepG2 Assay for human Nuclear Factor I (NFI) (AID 2282989). To be noted: HepG2 cis-regulatory reporter, NFI response element transcription; actives raise or lower the signal. The essentials: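 Reporter transcription driven by endogenous transcription factors in HepG2 cells; 24 h treatment. Quantitation by labelled RT-PCR fragments on capillary electrophoresis, gain- or loss-of-signal relative to DMSO.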

For assay [14], the target named is Myc proto-oncogene protein (Homo sapiens) (UniProt P01106). The assay is described as follows: ATG_Myc_CIS: Attagene CIS-FACTORIAL HepG2 Assay for human Myelocytomatosis (Myc) Proto-Oncogene Transcription Factor (AID 2282990). To be noted: HepG2, Attagene cis-reporter transcription factor activity; actives raise or lower the signal. The essentials: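 Read-out: fluorescent reporter mRNA fragments resolved by capillary electrophoresis after RT-PCR. Human HepG2 liver cells carried transfected cis-element reporter units and were dosed for 24 h. Gain or loss of signal fitted relative to DMSO baseline.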

Assay [15] in a line: ATG_NF_kB_CIS: Attagene CIS-FACTORIAL HepG2 Assay for human Nuclear Factor Kappa B (NF-kB) (AID 2282991). To be noted: HepG2 Attagene cis-factorial NF-kB reporter mRNA; actives raise or lower the signal. The essentials: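 Fluorescence of labelled RT-PCR products separated by capillary electrophoresis gives reporter mRNA levels from transfected HepG2 cells exposed 24 h; values are fitted in both directions relative to DMSO.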

Assay [16] is described as follows: ATG_NRF2_ARE_CIS: Attagene CIS-FACTORIAL HepG2 Assay for human Nuclear Factor Erythroid 2 Related Factor 2 (NFR2) response to Antioxidant Response Elements (ARE) (AID 2282992). To be noted: HepG2 Attagene ARE/NRF2 reporter, transcription factor activity; actives raise or lower the signal. Summed up: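 Endogenous transcription factor activity in human liver HepG2 cells is tracked via a cis-element-driven reporter within a multiplexed set. mRNA induction is read by RT-PCR and capillary electrophoresis after 24 h, with DMSO as baseline.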

Assay [17] is described as follows: ATG_Oct_MLP_CIS: Attagene CIS-FACTORIAL HepG2 Assay for human Octamer-Binding Transcription Factor (Oct) (AID 2282993). The settings on record: HepG2 Attagene cis-factorial Oct reporter, mRNA; actives raise or lower the signal. Summed up:
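Transfected HepG2 cells, 24 h treatment. Reporter mRNA quantified by RT-PCR–capillary electrophoresis; bidirectional fitting against DMSO.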

Assay [18] concerns the target Cellular tumor antigen p53 (Homo sapiens) (UniProt P04637). Kind of assay: ATG_p53_CIS: Attagene CIS-FACTORIAL HepG2 Assay for human p53 Transcription Factor (AID 2282994). To be noted: HepG2 p53 cis-element reporter, Attagene mRNA; actives raise or lower the signal. The essentials:
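Steps: transfect HepG2 with multiplexed cis reporter constructs; dose chemicals 24 h; extract RNA, reverse-transcribe, PCR-amplify reporter sequences; FAM-label, HpaI-digest, resolve fragments by CE. Activity fitted both directions relative to DMSO.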

Assay [19] in a line: BSK_3C_TissueFactor: BioMAP Diversity Plus: 3C Assay for Tissue Factor Biomarker Activity (AID 2282997). To be noted: BioMAP 3C HUVEC, tissue factor biomarker readout; actives raise or lower the signal. The essentials: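 Tissue factor on primary human umbilical vein endothelium was read by ELISA 24 h after dosing, gain or loss relative to DMSO. Cytotoxicity ran alongside via SRB (0.1%, TCA-fixed, 560 nm).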

A short description of assay [20]: BSK_3C_uPAR: BioMAP Diversity Plus: 3C Assay for Urokinase-type plasminogen activator receptor (uPAR) Biomarker Activity (AID 2282998). The settings on record: BioMAP 3C HUVEC, uPAR biomarker ELISA; actives raise or lower the signal. Summed up: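 Readout: ELISA for surface uPAR. System: human umbilical vein endothelial primary cells, 24 h after chemical exposure. Analysis: bidirectional fit, DMSO baseline.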

“And” between values parts separate entries of the source, which are not always exact repeats. Equal values may be shown once. Results filed as inconclusive are left out. More than one record can exist for a structure, and the calls need not agree. The source made the active and inactive calls. How the source made its calls, unless noted: active means hit-call score of the fitted dose curve at least 0.9, where 1 is the maximum; inactive means score below 0.9.

Sequence of Glucocorticoid receptor (Homo sapiens) (P04150 whole entry, looked up): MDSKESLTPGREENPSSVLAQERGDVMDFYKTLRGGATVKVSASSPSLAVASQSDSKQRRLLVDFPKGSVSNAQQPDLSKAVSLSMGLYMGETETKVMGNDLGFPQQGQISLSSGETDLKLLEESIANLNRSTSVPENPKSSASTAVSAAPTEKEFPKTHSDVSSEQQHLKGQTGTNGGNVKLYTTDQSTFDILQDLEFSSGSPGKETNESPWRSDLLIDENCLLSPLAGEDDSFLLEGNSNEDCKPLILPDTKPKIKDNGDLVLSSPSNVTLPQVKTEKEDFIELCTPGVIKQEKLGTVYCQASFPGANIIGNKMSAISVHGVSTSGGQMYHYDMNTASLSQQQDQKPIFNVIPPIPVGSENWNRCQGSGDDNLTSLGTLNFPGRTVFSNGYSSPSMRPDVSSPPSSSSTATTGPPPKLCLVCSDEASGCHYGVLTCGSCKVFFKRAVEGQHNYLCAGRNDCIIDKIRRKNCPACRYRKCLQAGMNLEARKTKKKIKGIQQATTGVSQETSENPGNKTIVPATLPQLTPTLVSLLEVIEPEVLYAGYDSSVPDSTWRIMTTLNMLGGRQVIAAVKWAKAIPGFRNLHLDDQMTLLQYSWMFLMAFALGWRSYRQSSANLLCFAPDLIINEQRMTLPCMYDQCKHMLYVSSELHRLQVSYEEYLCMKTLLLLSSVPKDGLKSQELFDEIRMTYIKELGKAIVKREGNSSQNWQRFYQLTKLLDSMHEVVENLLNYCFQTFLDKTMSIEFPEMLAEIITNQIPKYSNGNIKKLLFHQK
Sequence of Estrogen-related receptor gamma (Homo sapiens) (P62508 whole entry, looked up, the tested form may be a part): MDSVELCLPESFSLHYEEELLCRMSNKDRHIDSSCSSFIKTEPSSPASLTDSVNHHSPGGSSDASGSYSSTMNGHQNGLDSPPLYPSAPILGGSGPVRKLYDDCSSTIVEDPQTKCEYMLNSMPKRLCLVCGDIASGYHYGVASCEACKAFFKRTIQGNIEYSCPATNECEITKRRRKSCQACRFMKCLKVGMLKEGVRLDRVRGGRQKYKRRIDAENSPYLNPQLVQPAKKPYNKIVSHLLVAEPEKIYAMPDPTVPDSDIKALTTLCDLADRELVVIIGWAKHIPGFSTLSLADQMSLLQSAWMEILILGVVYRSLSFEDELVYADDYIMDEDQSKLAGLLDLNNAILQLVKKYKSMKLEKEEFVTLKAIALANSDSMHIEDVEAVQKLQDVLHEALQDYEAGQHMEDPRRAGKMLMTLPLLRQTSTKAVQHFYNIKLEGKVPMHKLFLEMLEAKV
Sequence of Oxysterols receptor LXR-alpha (Homo sapiens) (Q13133 whole entry, looked up, the tested form may be a part): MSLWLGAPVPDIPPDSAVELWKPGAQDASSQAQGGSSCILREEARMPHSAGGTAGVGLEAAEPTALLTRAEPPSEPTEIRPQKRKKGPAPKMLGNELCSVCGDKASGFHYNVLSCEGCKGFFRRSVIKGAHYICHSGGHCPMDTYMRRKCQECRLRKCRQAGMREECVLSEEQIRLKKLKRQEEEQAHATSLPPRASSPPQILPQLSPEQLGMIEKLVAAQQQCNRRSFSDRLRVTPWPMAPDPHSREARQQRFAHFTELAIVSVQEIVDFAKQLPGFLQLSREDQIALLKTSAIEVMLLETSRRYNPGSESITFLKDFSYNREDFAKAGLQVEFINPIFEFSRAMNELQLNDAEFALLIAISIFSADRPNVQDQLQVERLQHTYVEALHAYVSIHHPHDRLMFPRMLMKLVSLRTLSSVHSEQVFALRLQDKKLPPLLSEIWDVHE
Sequence of Bile acid receptor (Homo sapiens) (Q96RI1 whole entry, looked up, the tested form may be a part): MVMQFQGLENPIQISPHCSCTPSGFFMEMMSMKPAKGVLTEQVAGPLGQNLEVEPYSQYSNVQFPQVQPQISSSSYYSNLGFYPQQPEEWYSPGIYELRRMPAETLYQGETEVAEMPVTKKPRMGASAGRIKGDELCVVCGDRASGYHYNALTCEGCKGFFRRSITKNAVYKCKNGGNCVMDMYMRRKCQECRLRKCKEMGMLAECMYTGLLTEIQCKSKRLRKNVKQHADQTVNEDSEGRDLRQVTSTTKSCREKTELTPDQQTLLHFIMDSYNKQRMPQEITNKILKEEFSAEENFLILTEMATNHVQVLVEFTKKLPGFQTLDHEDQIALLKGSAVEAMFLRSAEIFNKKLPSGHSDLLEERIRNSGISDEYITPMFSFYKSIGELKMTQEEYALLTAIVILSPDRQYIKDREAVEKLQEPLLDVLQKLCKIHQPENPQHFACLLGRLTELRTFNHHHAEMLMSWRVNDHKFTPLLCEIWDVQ
Sequence of Transcriptional activator Myb (Homo sapiens) (P10242 whole entry, looked up): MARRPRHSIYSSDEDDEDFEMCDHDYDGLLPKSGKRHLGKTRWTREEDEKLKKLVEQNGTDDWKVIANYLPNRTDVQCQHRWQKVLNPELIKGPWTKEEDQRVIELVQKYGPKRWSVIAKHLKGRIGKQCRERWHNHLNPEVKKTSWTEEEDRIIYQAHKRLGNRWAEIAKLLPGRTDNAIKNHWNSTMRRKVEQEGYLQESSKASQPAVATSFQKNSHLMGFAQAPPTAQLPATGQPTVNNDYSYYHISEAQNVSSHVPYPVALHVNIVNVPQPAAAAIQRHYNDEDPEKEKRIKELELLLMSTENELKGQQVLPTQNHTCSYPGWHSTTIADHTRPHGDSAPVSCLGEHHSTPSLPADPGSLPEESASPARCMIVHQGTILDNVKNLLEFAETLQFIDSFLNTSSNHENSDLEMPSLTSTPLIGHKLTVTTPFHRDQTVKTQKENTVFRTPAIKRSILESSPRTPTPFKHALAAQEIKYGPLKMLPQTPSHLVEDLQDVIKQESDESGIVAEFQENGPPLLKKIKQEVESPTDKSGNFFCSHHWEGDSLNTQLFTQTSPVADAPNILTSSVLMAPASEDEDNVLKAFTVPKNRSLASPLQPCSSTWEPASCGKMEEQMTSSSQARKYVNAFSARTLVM
Sequence of Hepatocyte nuclear factor 4-alpha (Homo sapiens) (P41235 whole entry, looked up): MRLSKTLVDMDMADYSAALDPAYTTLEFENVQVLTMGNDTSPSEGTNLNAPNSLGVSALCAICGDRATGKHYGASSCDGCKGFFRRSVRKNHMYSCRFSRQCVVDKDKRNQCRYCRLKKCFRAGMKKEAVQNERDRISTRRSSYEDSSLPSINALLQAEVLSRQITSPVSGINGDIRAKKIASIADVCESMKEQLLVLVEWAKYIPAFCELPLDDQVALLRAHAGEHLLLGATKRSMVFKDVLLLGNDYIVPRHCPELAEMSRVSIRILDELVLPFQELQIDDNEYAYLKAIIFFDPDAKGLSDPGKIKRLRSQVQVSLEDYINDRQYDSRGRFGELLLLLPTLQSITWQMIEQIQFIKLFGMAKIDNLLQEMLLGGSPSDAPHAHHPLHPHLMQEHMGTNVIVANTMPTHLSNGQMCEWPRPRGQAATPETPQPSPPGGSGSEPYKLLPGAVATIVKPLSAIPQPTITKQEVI
Sequence of Nuclear respiratory factor 1 (Homo sapiens) (Q16656 whole entry, looked up): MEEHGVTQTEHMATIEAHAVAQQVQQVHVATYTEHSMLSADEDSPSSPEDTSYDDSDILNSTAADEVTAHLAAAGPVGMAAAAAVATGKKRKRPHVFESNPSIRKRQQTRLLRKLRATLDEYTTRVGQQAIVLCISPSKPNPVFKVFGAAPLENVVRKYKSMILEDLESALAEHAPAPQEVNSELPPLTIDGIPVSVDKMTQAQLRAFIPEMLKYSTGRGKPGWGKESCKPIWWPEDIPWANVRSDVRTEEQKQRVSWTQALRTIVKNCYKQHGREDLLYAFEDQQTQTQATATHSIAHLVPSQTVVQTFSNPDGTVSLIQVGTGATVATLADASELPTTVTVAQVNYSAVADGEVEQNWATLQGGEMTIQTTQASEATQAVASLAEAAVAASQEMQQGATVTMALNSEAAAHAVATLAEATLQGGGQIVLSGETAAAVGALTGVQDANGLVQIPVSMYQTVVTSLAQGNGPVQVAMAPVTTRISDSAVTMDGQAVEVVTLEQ
Sequence of Myc proto-oncogene protein (Homo sapiens) (P01106 whole entry, looked up, the tested form may be a part): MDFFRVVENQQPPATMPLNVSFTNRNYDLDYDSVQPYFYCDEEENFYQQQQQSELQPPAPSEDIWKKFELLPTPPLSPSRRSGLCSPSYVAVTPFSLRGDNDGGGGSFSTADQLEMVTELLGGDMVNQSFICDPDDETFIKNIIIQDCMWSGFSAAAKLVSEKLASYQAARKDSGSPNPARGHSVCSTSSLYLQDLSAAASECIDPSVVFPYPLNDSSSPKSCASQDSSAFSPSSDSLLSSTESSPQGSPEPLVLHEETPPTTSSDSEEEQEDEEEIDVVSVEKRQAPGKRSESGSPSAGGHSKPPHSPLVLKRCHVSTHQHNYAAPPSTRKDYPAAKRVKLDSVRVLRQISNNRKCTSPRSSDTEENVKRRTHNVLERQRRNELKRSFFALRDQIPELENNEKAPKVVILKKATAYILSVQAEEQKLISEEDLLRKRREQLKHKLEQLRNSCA
Sequence of Nuclear receptor subfamily 4 group A member 2 (Homo sapiens) (P43354 whole entry, looked up, the tested form may be a part): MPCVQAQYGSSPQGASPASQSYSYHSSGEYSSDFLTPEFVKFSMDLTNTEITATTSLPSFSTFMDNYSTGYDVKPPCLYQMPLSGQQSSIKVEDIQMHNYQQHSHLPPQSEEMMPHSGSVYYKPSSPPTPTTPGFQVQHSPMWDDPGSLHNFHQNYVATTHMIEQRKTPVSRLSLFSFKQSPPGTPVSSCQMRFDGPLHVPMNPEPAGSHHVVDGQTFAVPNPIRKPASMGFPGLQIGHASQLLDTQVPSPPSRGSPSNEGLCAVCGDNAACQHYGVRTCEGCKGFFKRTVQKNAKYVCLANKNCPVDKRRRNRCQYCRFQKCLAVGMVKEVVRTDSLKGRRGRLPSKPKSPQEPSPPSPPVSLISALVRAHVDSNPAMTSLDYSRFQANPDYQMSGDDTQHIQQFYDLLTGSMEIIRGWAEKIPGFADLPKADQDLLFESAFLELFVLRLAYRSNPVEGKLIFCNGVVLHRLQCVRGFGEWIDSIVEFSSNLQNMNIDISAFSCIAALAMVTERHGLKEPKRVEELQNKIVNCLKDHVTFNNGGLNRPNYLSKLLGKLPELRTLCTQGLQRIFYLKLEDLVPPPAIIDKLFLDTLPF

For the compound `CNC(=O)ON=CC(C)(C)SC`, the result in [1], in [2], in [3], in assay [4], in assay [5] and in assay [6] was inactive. Further, the compound was called inactive in assay [7], in [8], in assay [9], in assay [10], in [11] and in [12]. Moreover, the compound was called inactive in assay [13], in assay [14], in assay [15], in [16], in assay [17] and in assay [18]. For the same compound, the outcome in [19] and in [20] was inactive. Moreover, in assay [12], the AC50 is 43.4 µM (active).
In the case of `COC(=O)C=C(C)OP(=O)(OC)OC`, the call in [2], in [3], in assay [4], in assay [6], in [7] and in [9] was inactive. Besides, the outcome in [10], in [11], in assay [12], in assay [13], in assay [14] and in assay [17] was inactive. In addition, the compound was classed as inactive in [18], in assay [19] and in assay [20]. In addition, the AC50 in assay [16] is 50 µM (active).
As to `CCCCOC(=O)c1ccccc1C(=O)OCCCC`, the compound was called inactive in [1], in [2], in assay [3], in [5], in [6] and in assay [7]. The compound was classed as inactive in assay [8], in assay [9], in assay [10], in assay [11], in assay [12] and in assay [13]. In addition, the call in assay [14], in assay [15], in assay [17], in assay [18], in [19] and in [20] was inactive. Besides, the AC50 in assay [16] is 62.4 µM (active) [middle of 5 runs].
Regarding `COC(=O)N(OC)c1ccccc1COc1ccn(-c2ccc(Cl)cc2)n1`, the outcome in [1], in assay [2], in assay [3], in assay [4], in [5] and in [6] was inactive. The compound was called inactive in assay [7], in [8], in assay [9], in assay [11], in assay [12] and in assay [13]. In addition, the compound was classed as inactive in [14], in assay [18] and in assay [19]. The AC50 in [16] is 0.635 µM (active); in assay [17], 702 nM (active); in assay [20], 20 µM (active).
For the compound `COC(=O)C(C)Oc1ccc(Oc2ccc(Cl)cc2Cl)cc1` (stereo not given), the call in assay [2], in assay [3], in assay [4], in [5], in assay [6] and in [7] was inactive. The compound was classed as inactive in assay [8], in [9], in assay [10], in assay [11], in assay [12] and in assay [13]. In addition, the compound was called inactive in [14], in assay [15], in assay [16], in [17], in [18] and in assay [19]. Also, the AC50 in [20] was 25.7 µM (active) and 20 µM (active) and 13.3 µM (active).
For `Cc1cc(Cl)ccc1OCC(=O)O`, the outcome in assay [1], in [3], in assay [5], in assay [6], in assay [7] and in [8] was inactive. Further, the compound was called inactive in assay [9], in [10], in [11], in assay [12], in assay [13] and in [14]. The outcome in [16], in [17], in assay [18], in assay [19] and in assay [20] was inactive.

Source of the values: PubChem BioAssay (EPA / NIEHS).
